Records with an inconclusive call do not appear. Entries that show only a call come without a potency. The source made the active and inactive calls. Unless noted, calls follow the shape of the dose curve; as a rule, active = well fitted curve in the direction sought with a large enough effect; inconclusive = small, poorly fitted or top-dose-only effect, or another doubt; inactive = no such curve, though single readings can be large; an effect the other way counts as inactive or inconclusive.
Columns and labels:
[1] = target: Voltage-gated inwardly rectifying potassium channel KCNH2 (Homo sapiens) (UniProt Q12809); test: qHTS Assay for Small Molecule Inhibitors of the Human hERG Channel Activity (AID 588834);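 also: lower thallium flux fluorescence means stronger hERG block; nearly all actives have a fitted effect of over 50% in size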; also: potency is read from the fitted curve at half-maximal effect
Outline: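 In hERG-transduced U2OS cells, dye-loaded for 1 hr at room temperature in dark, test compounds incubated 10 min at 37 °C before thallium stimulation. AC50 values derived by Hill modelling of concentration-response.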

[2] = target: Glutaminase kidney isoform, mitochondrial (Homo sapiens) (UniProt O94925); test: qHTS for Inhibitors of Glutaminase (GLS): LOPAC Validation (AID 624146); also: nearly all actives have a fitted effect of over 60% in size; also: potency is read from the fitted curve at half-maximal effect
Outline: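 Compounds were pin-transferred onto hKGA, after which L-glutamine (1 mM solution) and a detection mix of glutamate oxidase, HRP and Amplex Red were added. Initial and 30 min RT fluorescence reads were collected.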

[3] = qHTS of Trypanosoma Brucei Inhibitors: LOPAC Validation (AID 624147)
Outline: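 Activity of T. brucei pyruvate kinase was followed by Kinase-Glo Plus luminescence after the enzyme reacted 45 min at room temperature with 130 uM ADP (final) and substrate. Test compounds were added before ADP at multiple concentrations.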

[4] = target: Glucagon-like peptide 1 receptor (Homo sapiens) (UniProt P43220); test: qHTS of GLP-1 Receptor Agonists: LOPAC Validation (AID 624148);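 also: higher luminescence signal means agonism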
Outline: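 HEK293 cells stably co-expressing GLP-1R and a cAMP-responsive luciferase reporter, plated 12 hours before compound, then incubated 4-6 hr at 37 deg C. Luminescence read 12 min after detection reagent.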

[5] = qHTS of Nrf2 Activators: LOPAC Validation (AID 624149)
Outline: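 AREc32_Fluc cells, 1000/well, OPTI-MEM + 5% FBS, o/n 37 deg C 5% CO2; compound pin-transfer, 24 hr 37 deg C; Steady-Glo 30 min RT, luminescence read.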

[6] = target: Peroxisome proliferator-activated receptor gamma (Homo sapiens) (UniProt P37231); test: qHTS assay for small molecule antagonists of peroxisome proliferator-activated receptor gamma signaling (AID 588537; active = well fitted inhibition curve with a large enough effect in the signal ratio, with a control signal flat, not every such curve was filed as active; the % refers to the signal ratio;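 also: reporter cells co-stimulated with 50 nM rosiglitazone agonist during compound treatment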)
Outline: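 Read-out: CCF4 fluorescence (ex 405, em 460/530 nm) after 2 h at RT. Cells were HEK293 carrying a UAS-bla reporter and treated 16 h at 37 C with compound plus rosiglitazone (50 nM final). Normalized to rosiglitazone and DMSO.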

[7] = target: Thyroid hormone receptor beta (Homo sapiens) (UniProt P10828); test: qHTS assay for small molecule agonists of thyroid hormone receptor beta signaling (AID 588545; calls by dose curve)
Outline: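 In this cell-based screen, titrated compounds act on HEK 293 cells held in medium with 2% charcoal/dextran FBS, NEAA and pyruvate for 18 hrs at 37 C. Responses are expressed relative to T3 (10 nM) as 100% and basal DMSO as 0%.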

[8] = qHTS assay for small molecule antagonists of retinoid X receptor alpha signaling (AID 588546; active = well fitted inhibition curve with a large enough effect in the signal ratio, with a control signal flat, not every such curve was filed as active; the % refers to the signal ratio;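 also: cells stimulated with 9-cis-retinoic acid as agonist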); settings: HEK293T RXRa-UAS-bla, beta-lactamase ratio, antagonist mode; measured here: W530 green channel, cytotoxicity proxy
Outline: (§1)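 Beta-lactamase reporter inhibition, read as CCF4 fluorescence ratio (ex 405, em 460/530 nm) after 2 h at RT. HEK293T UAS-bla cells, 2500/well, were stimulated with 9-cis-RA at 500 or 100 nM final alongside test compound for 18 h at 37 C.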

[9] = target: Retinoic acid receptor RXR-alpha (Homo sapiens) (UniProt P19793); test: as above; settings: HEK293T RXRa-UAS-bla, beta-lactamase ratio, antagonist mode
Outline: as §1

[10] = HTS Assay for Allosteric Antagonists of the Human D2 Dopamine Receptor: Hit Validation in HTRF (AID 624455)
Outline: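 HTRF read-out; cells stably expressing D1 receptor; hits scored for inhibition of D1-mediated response. Primary screen: calcium flux, force-coupled inducible Hek293 Trex D2 line, antagonism vs EC80 dopamine.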

[11] = target: Peroxisome proliferator-activated receptor gamma (Homo sapiens) (UniProt P37231); test: qHTS assay for small molecule agonists of peroxisome proliferator-activated receptor gamma signaling (AID 588536; active = well fitted curve in the direction sought with a large enough effect in the signal ratio, with a control signal flat, not every such curve was filed as active; the % refers to the signal ratio)
Outline: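 Compound treatment: 16 h, 37 C, HEK293 GeneBLAzer cells. Detection: CCF4, 2 h RT. Values: Hill-fit EC50, efficacy as % of 2 uM rosiglitazone.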

[12] = target: Vitamin D3 receptor (Homo sapiens) (UniProt P11473); test: qHTS assay for small molecule antagonists of vitamin D receptor signaling (AID 588541; calls by dose curve;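 also: receptor activated by calcitriol during compound treatment; series mostly up to about 77 µM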)
Outline: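 VDR-UAS-bla HEK293T cells in 2% charcoal-stripped FBS were stimulated with 1-alpha,25-dihydroxyvitamin D3 (3 nM final) plus compound for 16 h at 37 C. The beta-lactamase CCF4 readout was normalized to 50 nM agonist and DMSO, and Hill fits gave IC50.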

[13] = target: Vitamin D3 receptor (Homo sapiens) (UniProt P11473); test: qHTS assay for small molecule agonists of vitamin D receptor signaling (AID 588543; calls by dose curve)
Outline: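 GeneBLAzer VDR-UAS-bla HEK293T cells in 2% charcoal-stripped FBS medium were dosed with compound titrations for 16 h at 37 °C; CCF4 β-lactamase readout (405 nm ex, 460/530 nm em). EC50 and efficacy from Hill fits, normalized to 50 nM calcitriol (100%) and DMSO (0%).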

[14] = qHTS assay for small molecule agonists of retinoid X receptor alpha signaling (AID 588544; calls by dose curve); settings: HEK293T RXRa-UAS-bla, beta-lactamase reporter, 18 h; 530 nm emission
[15] = target: Retinoic acid receptor RXR-alpha (Homo sapiens) (UniProt P19793); test: as above
[16] = target: Thyroid hormone receptor beta (Homo sapiens) (UniProt P10828); test: qHTS assay for small molecule antagonists of thyroid hormone receptor beta signaling (AID 588547; active = well fitted inhibition curve with a large enough effect in the signal ratio, with a control signal flat, not every such curve was filed as active; the % refers to the signal ratio;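 also: cells stimulated with 0.4 nM T3 agonist during compound exposure; series mostly up to about 77 µM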); settings: TR-UAS-bla HEK293, beta-lactamase ratio, antagonist mode, 18 h
Outline: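 TR-UAS-bla GripTite HEK293 cells in 2% charcoal/dextran FBS medium; compounds 0.59 nM to 92 uM with T3 at 0.4nM final, 18 h at 37 C. Beta-lactamase read by CCF4 fluorescence (460/530 nm); Hill fits gave IC50 and efficacy.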

Peroxisome proliferator-activated receptor gamma (Homo sapiens), sequence (P37231 whole entry, looked up): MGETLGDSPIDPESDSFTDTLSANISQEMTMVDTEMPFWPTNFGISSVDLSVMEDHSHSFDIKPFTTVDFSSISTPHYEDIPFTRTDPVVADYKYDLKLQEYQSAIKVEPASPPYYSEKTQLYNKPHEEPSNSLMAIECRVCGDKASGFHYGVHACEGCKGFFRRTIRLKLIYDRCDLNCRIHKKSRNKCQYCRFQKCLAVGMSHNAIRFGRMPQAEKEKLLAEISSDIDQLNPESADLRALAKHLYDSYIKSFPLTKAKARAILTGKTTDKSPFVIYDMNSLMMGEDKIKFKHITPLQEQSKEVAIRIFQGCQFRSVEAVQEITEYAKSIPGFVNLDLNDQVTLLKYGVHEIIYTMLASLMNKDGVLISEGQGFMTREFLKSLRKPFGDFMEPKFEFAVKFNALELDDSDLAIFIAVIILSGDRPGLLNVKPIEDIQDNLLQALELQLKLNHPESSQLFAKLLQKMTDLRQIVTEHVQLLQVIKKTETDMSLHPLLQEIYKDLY
Thyroid hormone receptor beta (Homo sapiens), sequence (P10828 whole entry, looked up): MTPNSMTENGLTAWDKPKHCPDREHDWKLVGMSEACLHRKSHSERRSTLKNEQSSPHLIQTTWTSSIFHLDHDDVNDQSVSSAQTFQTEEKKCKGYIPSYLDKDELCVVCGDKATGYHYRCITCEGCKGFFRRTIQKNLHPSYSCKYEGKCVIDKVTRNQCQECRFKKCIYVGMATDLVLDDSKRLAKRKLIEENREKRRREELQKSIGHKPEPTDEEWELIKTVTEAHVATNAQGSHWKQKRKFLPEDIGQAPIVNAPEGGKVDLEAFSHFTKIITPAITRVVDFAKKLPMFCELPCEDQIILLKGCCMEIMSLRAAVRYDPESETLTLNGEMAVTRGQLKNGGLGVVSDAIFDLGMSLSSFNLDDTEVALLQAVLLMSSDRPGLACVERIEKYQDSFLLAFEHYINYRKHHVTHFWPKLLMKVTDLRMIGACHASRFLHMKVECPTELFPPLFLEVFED
Voltage-gated inwardly rectifying potassium channel KCNH2 (Homo sapiens), sequence (Q12809 whole entry, looked up): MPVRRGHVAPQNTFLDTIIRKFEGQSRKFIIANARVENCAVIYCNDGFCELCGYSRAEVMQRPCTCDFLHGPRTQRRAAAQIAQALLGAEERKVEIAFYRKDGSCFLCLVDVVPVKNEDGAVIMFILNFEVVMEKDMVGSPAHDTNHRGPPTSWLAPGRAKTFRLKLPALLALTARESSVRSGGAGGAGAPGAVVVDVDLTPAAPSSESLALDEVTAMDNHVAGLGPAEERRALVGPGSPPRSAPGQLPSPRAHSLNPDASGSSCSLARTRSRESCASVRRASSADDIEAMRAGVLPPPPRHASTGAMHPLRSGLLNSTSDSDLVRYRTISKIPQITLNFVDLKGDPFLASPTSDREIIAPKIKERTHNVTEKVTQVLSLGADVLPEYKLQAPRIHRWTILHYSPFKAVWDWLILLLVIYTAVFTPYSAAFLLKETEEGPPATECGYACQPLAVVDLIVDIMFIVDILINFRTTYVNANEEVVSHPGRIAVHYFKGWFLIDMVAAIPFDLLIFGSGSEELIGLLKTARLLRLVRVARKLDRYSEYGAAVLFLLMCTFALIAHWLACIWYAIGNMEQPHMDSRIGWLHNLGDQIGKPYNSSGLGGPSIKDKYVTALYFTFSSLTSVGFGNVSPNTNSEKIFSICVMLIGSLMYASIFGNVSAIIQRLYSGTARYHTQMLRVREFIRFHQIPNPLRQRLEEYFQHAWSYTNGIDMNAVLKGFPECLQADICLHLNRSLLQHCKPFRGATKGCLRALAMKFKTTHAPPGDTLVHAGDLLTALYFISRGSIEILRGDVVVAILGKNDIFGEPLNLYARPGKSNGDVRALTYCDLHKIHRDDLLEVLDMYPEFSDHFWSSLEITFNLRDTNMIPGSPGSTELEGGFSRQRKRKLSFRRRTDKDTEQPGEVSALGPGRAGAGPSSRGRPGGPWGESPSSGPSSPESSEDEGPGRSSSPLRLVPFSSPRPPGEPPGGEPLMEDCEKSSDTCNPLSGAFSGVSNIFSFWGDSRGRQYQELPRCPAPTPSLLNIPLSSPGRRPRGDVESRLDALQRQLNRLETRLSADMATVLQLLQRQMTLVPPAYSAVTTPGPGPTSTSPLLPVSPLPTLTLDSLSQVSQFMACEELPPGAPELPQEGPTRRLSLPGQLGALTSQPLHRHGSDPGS
Retinoic acid receptor RXR-alpha (Homo sapiens), sequence (P19793 whole entry, looked up): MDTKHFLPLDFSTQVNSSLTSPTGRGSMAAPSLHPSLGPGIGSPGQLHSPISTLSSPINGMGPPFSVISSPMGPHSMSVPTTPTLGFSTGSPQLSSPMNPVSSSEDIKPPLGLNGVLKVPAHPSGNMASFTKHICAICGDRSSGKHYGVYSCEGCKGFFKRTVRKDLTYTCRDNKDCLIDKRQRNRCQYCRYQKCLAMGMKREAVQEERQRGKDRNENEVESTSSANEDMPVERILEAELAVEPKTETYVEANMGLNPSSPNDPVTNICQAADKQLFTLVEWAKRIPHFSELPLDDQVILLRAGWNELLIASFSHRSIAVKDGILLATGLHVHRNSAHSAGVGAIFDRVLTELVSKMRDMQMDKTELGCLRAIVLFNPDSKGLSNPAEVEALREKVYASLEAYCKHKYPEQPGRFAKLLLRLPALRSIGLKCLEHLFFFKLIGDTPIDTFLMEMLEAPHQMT
Vitamin D3 receptor (Homo sapiens), sequence (P11473 whole entry, looked up): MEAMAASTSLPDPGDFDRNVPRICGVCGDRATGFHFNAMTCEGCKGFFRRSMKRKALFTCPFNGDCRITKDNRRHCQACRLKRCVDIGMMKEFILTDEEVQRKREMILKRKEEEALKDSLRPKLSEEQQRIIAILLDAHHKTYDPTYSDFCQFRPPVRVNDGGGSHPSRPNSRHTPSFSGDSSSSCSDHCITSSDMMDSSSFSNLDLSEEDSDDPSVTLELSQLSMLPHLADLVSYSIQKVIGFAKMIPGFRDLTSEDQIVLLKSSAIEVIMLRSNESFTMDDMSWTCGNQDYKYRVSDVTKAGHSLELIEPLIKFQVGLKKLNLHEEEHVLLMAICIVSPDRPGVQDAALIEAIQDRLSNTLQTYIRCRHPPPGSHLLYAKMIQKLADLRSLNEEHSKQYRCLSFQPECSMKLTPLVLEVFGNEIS
Glutaminase kidney isoform, mitochondrial (Homo sapiens), sequence (O94925 whole entry, looked up, canonical isoform): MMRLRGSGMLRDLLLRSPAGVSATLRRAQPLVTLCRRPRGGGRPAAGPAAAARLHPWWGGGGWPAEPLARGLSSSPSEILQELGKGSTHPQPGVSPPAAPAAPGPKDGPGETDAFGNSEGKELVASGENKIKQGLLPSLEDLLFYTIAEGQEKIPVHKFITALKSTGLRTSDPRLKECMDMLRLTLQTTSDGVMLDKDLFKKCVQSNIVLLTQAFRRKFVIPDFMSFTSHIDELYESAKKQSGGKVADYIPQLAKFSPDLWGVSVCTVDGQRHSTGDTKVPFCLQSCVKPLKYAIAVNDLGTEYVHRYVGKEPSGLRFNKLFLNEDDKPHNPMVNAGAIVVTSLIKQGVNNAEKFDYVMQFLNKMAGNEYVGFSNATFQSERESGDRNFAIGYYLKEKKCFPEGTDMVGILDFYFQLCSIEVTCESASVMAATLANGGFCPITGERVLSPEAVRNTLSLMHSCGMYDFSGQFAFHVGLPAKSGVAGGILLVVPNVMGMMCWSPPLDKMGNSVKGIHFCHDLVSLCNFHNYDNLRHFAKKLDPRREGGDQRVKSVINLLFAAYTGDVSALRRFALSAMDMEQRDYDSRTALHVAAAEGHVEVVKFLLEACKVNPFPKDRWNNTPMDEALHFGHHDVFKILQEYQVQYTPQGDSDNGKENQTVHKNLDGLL
Glucagon-like peptide 1 receptor (Homo sapiens), sequence (P43220 whole entry, looked up): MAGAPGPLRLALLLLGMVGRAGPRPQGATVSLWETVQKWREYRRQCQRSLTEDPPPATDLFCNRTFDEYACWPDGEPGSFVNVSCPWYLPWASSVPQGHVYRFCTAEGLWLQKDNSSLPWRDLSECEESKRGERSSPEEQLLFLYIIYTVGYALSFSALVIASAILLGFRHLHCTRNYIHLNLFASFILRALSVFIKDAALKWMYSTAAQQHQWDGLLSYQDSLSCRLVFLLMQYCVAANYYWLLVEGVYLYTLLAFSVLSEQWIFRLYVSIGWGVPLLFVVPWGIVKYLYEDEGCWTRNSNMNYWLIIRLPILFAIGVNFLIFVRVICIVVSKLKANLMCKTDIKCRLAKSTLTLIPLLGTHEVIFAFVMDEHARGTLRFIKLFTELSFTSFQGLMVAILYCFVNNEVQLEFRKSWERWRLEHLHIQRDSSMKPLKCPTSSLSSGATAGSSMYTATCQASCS

## CN1CCN(c2nc3cc(C(F)(F)F)ccc3n3cccc23)CC1
[1]
  Potency: 3.98 µM (active)
[2]
  Potency: inactive
[3]
  Potency: inactive
[4]
  Potency: inactive
[5]
  Potency: inactive

## NOCC(=O)O
[1]
  Potency: inactive
[2]
  Potency: inactive
[3]
  Potency: inactive
[4]
  Potency: inactive
[5]
  Potency: inactive

## CCCc1c(OCCCOc2ccc(OCC(=O)O)cc2)ccc(C(C)=O)c1O
[6]
  Potency: inactive
[7]
  outcome: inactive
[8]
  max response: 32.8%
[9]
  max response: -30.3% (inactive)
[1]
  Potency: inactive
[2]
  Potency: inactive
[3]
  Potency: inactive
[4]
  Potency: inactive
[5]
  Potency: inactive
[10]
  Potency: inactive

## CC(C)Cn1c(=O)n(C)c(=O)c2[nH]cnc21
[1]
  Potency: inactive
[2]
  Potency: inactive
[3]
  Potency: inactive
[4]
  Potency: inactive
[5]
  Potency: inactive

## NC(=O)c1ccccc1
[11]
  Potency: inactive
[6]
  Potency: inactive
[12]
  outcome: inactive
[13]
  outcome: inactive
[14]
  max response: -1.09%
[15]
  Potency: inactive
[7]
  outcome: inactive
[8]
  max response: -3.13%
[9]
  max response: 5.33% (inactive)
[16]
  activity change % (negative = inhibition): -4.09% (inactive)
[1]
  Potency: inactive
[2]
  Potency: inactive
[3]
  Potency: inactive
[4]
  Potency: inactive
[5]
  Potency: inactive
[10]
  Potency: inactive

## COc1ccc(-c2ccc(N)[n+](CCCC(=O)O)n2)cc1
[1]
  Potency: inactive
[2]
  Potency: inactive
[3]
  Potency: inactive
[4]
  Potency: inactive
[5]
  Potency: inactive

## CC1=C(/C=C/C(C)=C/C=C/C(C)=C\C(=O)O)C(C)(C)CCC1
[6]
  Potency: inactive
[12]
  outcome: inactive
[7]
  outcome: inactive
[16]
  activity change % (negative = inhibition): 9.82% (inactive)
[2]
  Potency: inactive
[4]
  Potency: inactive
[5]
  Potency: inactive
[10]
  Potency: inactive

## Nc1ccc(-c2ccc3ccccc3n2)cc1
[1]
  Potency: inactive
[2]
  Potency: inactive
[3]
  Potency: inactive
[4]
  Potency: inactive
[5]
  Potency: inactive
[10]
  Potency: inactive

## Cc1cc2c(cc1Cl)N(C(=O)Nc1ccnc3ccccc13)CC2
[1]
  Potency: inactive
[2]
  Potency: 7.08 µM (active)
[3]
  Potency: inactive
[4]
  Potency: inactive
[5]
  Potency: inactive
[10]
  Potency: inactive

## O=[N+]([O-])c1cccc2c(Br)[nH]nc12
[1]
  Potency: inactive
[2]
  Potency: inactive
[3]
  Potency: inactive
[4]
  Potency: inactive
[5]
  Potency: inactive
[10]
  Potency: inactive

## NCCCCN
[1]
  Potency: inactive
[2]
  Potency: inactive
[3]
  Potency: inactive
[4]
  Potency: inactive
[5]
  Potency: inactive
[10]
  Potency: inactive

## O=C(O)[C@H]1NCCC[C@H]1C(=O)O
[1]
  Potency: inactive
[2]
  Potency: inactive
[3]
  Potency: inactive
[4]
  Potency: inactive
[5]
  Potency: inactive
[10]
  Potency: inactive

## C[C@H](NC(=O)/C(C#N)=C/c1ccc(O)c(O)c1)c1ccccc1
[1]
  Potency: inactive
[2]
  Potency: 0.794 µM (active)
[3]
  Potency: inactive
[4]
  Potency: inactive
[5]
  Potency: inactive
[10]
  Potency: inactive

## O=C(c1ccc2c(c1)OCCO2)N1CCCCC1
[1]
  Potency: inactive
[2]
  Potency: inactive
[3]
  Potency: inactive
[4]
  Potency: inactive
[5]
  Potency: inactive
[10]
  Potency: inactive

## O=C(OCCN1CCOCC1)C1(c2ccccc2)CCCCC1
[1]
  Potency: inactive
[2]
  Potency: inactive
[3]
  Potency: inactive
[4]
  Potency: inactive
[5]
  Potency: inactive
[10]
  Potency: inactive

## N[C@@H](CCC(=O)N[C@H](CSN=O)C(=O)NCC(=O)O)C(=O)O
[1]
  Potency: inactive
[2]
  Potency: inactive
[3]
  Potency: inactive
[4]
  Potency: inactive
[5]
  Potency: inactive
[10]
  Potency: inactive

## COCc1nc2c([nH]1)c(=O)n(C)c(=O)n2CC(C)C
[1]
  Potency: inactive
[2]
  Potency: inactive
[3]
  Potency: inactive
[4]
  Potency: inactive
[5]
  Potency: inactive
[10]
  Potency: inactive

## N=C(N)c1ccc(N)cc1
[1]
  Potency: inactive
[2]
  Potency: inactive
[3]
  Potency: inactive
[4]
  Potency: inactive
[5]
  Potency: inactive
[10]
  Potency: inactive

## N[C@H](C(=O)O)[C@H](O)C(=O)O
[1]
  Potency: inactive
[2]
  Potency: inactive
[3]
  Potency: inactive
[4]
  Potency: inactive
[5]
  Potency: inactive
[10]
  Potency: inactive

## C#CC(N)CCC(=O)O (stereo unspecified)
[1]
  Potency: inactive
[2]
  Potency: inactive
[3]
  Potency: inactive
[4]
  Potency: inactive
[5]
  Potency: inactive
[10]
  Potency: inactive

## O=C(O)C1CCCNC1 (stereo unspecified)
[1]
  Potency: inactive
[2]
  Potency: inactive
[3]
  Potency: inactive
[4]
  Potency: inactive
[5]
  Potency: inactive
[10]
  Potency: inactive

## N[C@H](C(=O)O)[C@H]1C[C@@H]1C(=O)O
[1]
  Potency: inactive
[2]
  Potency: inactive
[3]
  Potency: inactive
[4]
  Potency: inactive
[5]
  Potency: inactive
[10]
  Potency: inactive

## CCCCCC(O)CCCC(=O)O (stereo unspecified)
[1]
  Potency: inactive
[2]
  Potency: inactive
[3]
  Potency: inactive
[4]
  Potency: inactive
[5]
  Potency: inactive
[10]
  Potency: inactive

## O=c1onc2cnc3ccccc3n12
[1]
  Potency: inactive
[2]
  Potency: 7.08 µM (active)
[3]
  Potency: inactive
[4]
  Potency: inactive
[5]
  Potency: inactive
[10]
  Potency: inactive

## C=C(C)C1CC=C(C(=O)O)CC1 (stereo unspecified)
[1]
  Potency: inactive
[2]
  Potency: inactive
[3]
  Potency: inactive
[4]
  Potency: inactive
[5]
  Potency: inactive
[10]
  Potency: inactive

## c1ccc(CN2CCC3(CCCc4ccccc43)CC2)cc1
[1]
  Potency: 3.98 µM (active)
[2]
  Potency: inactive
[3]
  Potency: inactive
[4]
  Potency: inactive
[5]
  Potency: inactive
[10]
  Potency: inactive

## CC1CCN=C(N)S1 (stereo unspecified)
[1]
  Potency: inactive
[2]
  Potency: inactive
[3]
  Potency: inactive
[4]
  Potency: inactive
[5]
  Potency: inactive
[10]
  Potency: inactive

## OC[C@H]1O[C@@H](n2cnc3cncnc32)[C@H](O)[C@@H]1O
[1]
  Potency: inactive
[2]
  Potency: inactive
[3]
  Potency: inactive
[4]
  Potency: inactive
[5]
  Potency: inactive
[10]
  Potency: inactive

## CCN(CC)CCCCCCCCOC(=O)c1cc(OC)c(OC)c(OC)c1
[1]
  Potency: 11.2 µM (active)
[2]
  Potency: inactive
[3]
  Potency: inactive
[4]
  Potency: inactive
[5]
  Potency: inactive
[10]
  Potency: inactive

Reference: PubChem BioAssay (NCATS)
